In PubChem BioAssay:
A number with no mark means an inactive call. The rule behind the calls is not given here.

target: Pantothenate synthetase (Mycobacterium tuberculosis (strain ATCC 25618 / H37Rv)) (UniProt P9WIL5); assay: Coupled enzyme confirmation of inhibitors against recombinant Mtb PanC (AID 375); settings: coupled enzyme assay; at 10 µM, stronger effect = higher value;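 note: 0% = full reaction with vehicle and 100% = no enzyme background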
Sequence (P9WIL5 whole entry, looked up): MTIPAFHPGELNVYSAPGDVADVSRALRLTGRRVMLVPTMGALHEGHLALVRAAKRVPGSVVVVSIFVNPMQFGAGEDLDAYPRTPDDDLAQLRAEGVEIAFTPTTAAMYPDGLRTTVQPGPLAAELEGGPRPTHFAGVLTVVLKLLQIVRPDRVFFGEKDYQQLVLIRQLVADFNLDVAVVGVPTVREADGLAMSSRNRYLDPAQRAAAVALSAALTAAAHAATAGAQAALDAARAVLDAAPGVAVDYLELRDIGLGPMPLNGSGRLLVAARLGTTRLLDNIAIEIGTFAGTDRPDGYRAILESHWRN

Row | SMILES | inhibition [%]
1 | CSc1ccccc1NS(=O)(=O)c1ccccc1 | 3
2 | CCOc1ccc2nc(SCC(=O)N3CCCCCC3)c(C#N)cc2c1 | 0
3 | O=C(c1cccs1)N(Cc1ccco1)Cc1cc2ccccc2[nH]c1=O | 0
4 | Cc1c(C(=O)N2CCN(c3ccccc3)CC2)sc2ncnc(N3CCN(c4ccccc4)CC3)c12 | 0
5 | Cc1ccc(S(=O)(=O)NCC(c2cccnc2)N(C)C)cc1 (stereo not given) | 3
6 | COc1ccccc1C1(CC(=O)N2CCOCC2)CCOC(C(C)C)C1 (stereo not given) | 2
7 | Cc1ccc(NC(=O)C2CCCN(S(=O)(=O)c3cnc[nH]3)C2)cc1C (stereo not given) | 11
8 | CCCn1c(SCC(=O)N2CCc3ccccc3C2)nc2c1c(=O)n(C)c(=O)n2C | 1
9 | CCn1c(CNc2ccc(OC)cc2)nnc1SCC(=O)c1ccc(OC)cc1 | 0
10 | Cc1cc(NC(=O)C23CCC(C)(C(=O)O2)C3(C)C)no1 (stereo not given) | 1
11 | O=C1NC(=O)C(c2ccccc2)(c2ccccc2)N1 | 0
12 | CCCC1(C(=O)OCC)NC(c2ccc(N(C)C)cc2)C2C(=O)N(c3ccccc3)C(=O)C21 (stereo not given) | 0
13 | O=S(=O)(c1ccc(N2CCN(c3ccc(F)cc3)CC2)cc1)N1CCCC1 | 0
14 | COc1ccccc1OCc1ccc(C(=O)OCC2CCCO2)o1 (stereo not given) | 0
15 | Cc1c(C(=O)O)oc2ccc(S(=O)(=O)NCc3ccccc3)cc12 | 0
16 | COc1cccc(CN2C(=O)C3(C(C#N)=C(N)OC4=C3C(=O)CCC4)c3ccccc32)c1 (stereo not given) | 0
17 | Cn1c(=O)c2c(nc(Oc3ccc4c(c3)OCO4)n2Cc2ccc(F)cc2)n(C)c1=O | 0
18 | O=C(Nc1ccc2c(c1)OCO2)c1ccc(Br)c(S(=O)(=O)N2CCCC2)c1 | 1
19 | Cc1[nH]nc(N=CC2=C(O)CC(C)(C)CC2=O)c1-c1ccccc1 | 5
20 | O=C(Nc1ccc2c(c1)OCCO2)c1ccco1 | 5

Row | SMILES | inhibition [%]
21 | COCCOC(=O)C1=C(N)OC2=C(C(=O)CC(C)(C)C2)C1c1cccnc1 (stereo not given) | 0
22 | O=S1(=O)CCC(NS(=O)(=O)/C=C/c2ccccc2)C1 (stereo not given) | 8
23 | CC(C)=CCC(C)(C)C1OCCN1C(=O)c1ccccc1 (stereo not given) | 2
24 | CC(C)CC(c1nnnn1C1CCCC1)N1CCN(c2ccccc2F)CC1 (stereo not given) | 0
25 | Nc1nc(Nc2cccc3ccccc23)nc(C2CCCC2=O)n1 (stereo not given) | 5
26 | COc1ccccc1NC(=O)NCc1ccc2c(c1)OCO2 | 1
27 | CCSc1nc2c(c(=O)n(C)c(=O)n2C)n1Cc1ccc(Cl)cc1 | 4
28 | COc1cc2c(N3CCOCC3)cc(O)c(CC(=O)Nc3ccccc3)c2cc1OC | 7
29 | CCCCn1c(SCC(=O)c2ccc3c(c2)OCCO3)nnc1-c1ccco1 | 4
30 | Cc1cc(C(F)(F)F)nc(NCc2cccnc2)n1 | 0
31 | CCN(CC)c1ccc(/C=N/n2nnnc2N)c(O)c1 | 6
32 | COCC(=O)Nc1c(C(=O)Nc2ccccc2OC)oc2ccccc12 | 1
33 | COc1ccc(C(O)Cn2c(=N)n(CCCN(C)C)c3ccccc32)cc1 (stereo not given) | 0
34 | CCCn1nc(CC(=O)O)c2ccccc2c1=O | 0
35 | Cn1c(=O)c(-c2ccccc2)nn2c3ccccc3nc12 | 0
36 | C(=N\c1c(-c2ccccc2)nc2n1CCS2)/c1ccccc1 | 4
37 | N#CCCNCC1(c2ccccc2)CCCC1 | 7
38 | CC(=O)c1ccccc1NS(=O)(=O)c1c(C)nn(-c2ccccc2)c1C | 0
39 | COc1ccc(OC)c(N(CC(=O)Nc2cccnc2)S(=O)(=O)c2ccc(OC)c(OC)c2)c1 | 0
40 | OCCN1CCN(CCCN2c3ccccc3Sc3ccc(C(F)(F)F)cc32)CC1 | 2
